Measured values published in PubChem BioAssay (NCATS).
Counter-ions that a name gives are not always drawn. Results filed as inconclusive are left out. A call without a number means that no potency is given here. Active and inactive are the calls of the source. Unless noted, calls follow the shape of the dose curve; as a rule, active = well fitted curve in the direction sought with a large enough effect; inconclusive = small, poorly fitted or top-dose-only effect, or another doubt; inactive = no such curve, though single readings can be large; an effect the other way counts as inactive or inconclusive. Peptide text beside a SMILES is read from it. * marks the point of attachment. Tfa = O=C(C(F)(F)F)*

Experiments:
[1] = molecular target: Cytochrome P450 3A4 (Homo sapiens) (UniProt P08684); assay: qHTS Assay for Inhibitors and Substrates of Cytochrome P450 3A4 (AID 884); also: nearly all actives have a fitted effect of over 50% in size; also: potency is read from the fitted curve at half-maximal effect
Chain of Cytochrome P450 3A4 (Homo sapiens) (P08684 whole entry, looked up): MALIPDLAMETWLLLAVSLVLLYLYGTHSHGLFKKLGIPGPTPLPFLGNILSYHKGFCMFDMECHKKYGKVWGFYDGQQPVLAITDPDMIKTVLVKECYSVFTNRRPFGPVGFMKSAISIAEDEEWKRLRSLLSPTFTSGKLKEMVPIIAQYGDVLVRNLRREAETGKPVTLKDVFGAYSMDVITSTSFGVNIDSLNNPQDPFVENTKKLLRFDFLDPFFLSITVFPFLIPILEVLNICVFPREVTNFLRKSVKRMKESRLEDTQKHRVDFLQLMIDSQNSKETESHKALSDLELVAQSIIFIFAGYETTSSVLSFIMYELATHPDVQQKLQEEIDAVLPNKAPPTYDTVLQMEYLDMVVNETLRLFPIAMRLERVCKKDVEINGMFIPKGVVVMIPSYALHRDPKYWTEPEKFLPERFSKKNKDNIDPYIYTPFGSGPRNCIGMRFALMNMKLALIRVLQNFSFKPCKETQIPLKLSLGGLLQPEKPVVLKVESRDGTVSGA
Method in brief: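 Luminescent readout of luciferin produced by CYP3A4 (20 nM) dealkylation of Luciferin-PPXE, 25 uM (its KM). NADPH-driven reaction ran 60 min at RT after 10 min compound preincubation; data scaled to 57 uM ketoconazole as 100% inhibition.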

[2] = Confirmation and Secondary Assay for Modulators of Hemoglobin Beta Chain Splicing at IVS2 654 locus (AID 910);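 also: per-well total GFP intensity by laser scanning cytometry after 2-day treatment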
Method in brief: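 HeLa cells stably carrying EGFP interrupted by mutant beta-globin IVS2-654 intron (CMV-driven) were treated with compound for 2 days at 37C; corrected splicing was scored as total peak GFP intensity per well (488 nm excitation, 500-520 nm emission).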

[3] = Confirmation and Secondary Assay for Modulators of Hemoglobin Beta Chain Splicing at IVS2 705 locus (AID 930);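 also: HeLa cells stably expressing the EGFP-705 splicing reporter; GFP fluorescence per well restored by corrected splicing of the IVS2-705 intron in EGFP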
Method in brief: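 HeLa EGFP-705 reporter; 500 cells/well, o/n 37C 5% CO2; cpd 2 d; 488 ex/500-520 em laser scan; total peak GFP intensity/well. Ref: 500 nM […] antisense PNA.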

[4] = qHTS Assay for Lipid Storage Modulators (AID 1519; calls by dose curve); details: Drosophila S3 cells, BODIPY lipid droplet/cell ratio, laser cytometry, cells loaded with oleic acid; for activity change, negative = inhibition: at 57.5 µM (top of the series)
Method in brief: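 Cells seeded at 5,000 per well were treated with compounds over a concentration series and loaded with oleic acid (400 uM, as added). Lipid droplet fluorescence (488 nm excitation, 500-530 nm channel) was read by laser-scanning cytometry and normalized to 20 uM Triacsin C.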

[5] = molecular target: Ubiquitin carboxyl-terminal hydrolase 1 (Homo sapiens) (UniProt O94782); assay: Inhibitors of USP1/UAF1: Pilot qHTS (AID 504865);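 also: rhodamine fluorescence freed from ubiquitin-rhodamine substrate followed over time; top concentration of the series differs between compounds; nearly all actives have a fitted effect of over 35% in size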
Chain of Ubiquitin carboxyl-terminal hydrolase 1 (Homo sapiens) (O94782 whole entry, looked up): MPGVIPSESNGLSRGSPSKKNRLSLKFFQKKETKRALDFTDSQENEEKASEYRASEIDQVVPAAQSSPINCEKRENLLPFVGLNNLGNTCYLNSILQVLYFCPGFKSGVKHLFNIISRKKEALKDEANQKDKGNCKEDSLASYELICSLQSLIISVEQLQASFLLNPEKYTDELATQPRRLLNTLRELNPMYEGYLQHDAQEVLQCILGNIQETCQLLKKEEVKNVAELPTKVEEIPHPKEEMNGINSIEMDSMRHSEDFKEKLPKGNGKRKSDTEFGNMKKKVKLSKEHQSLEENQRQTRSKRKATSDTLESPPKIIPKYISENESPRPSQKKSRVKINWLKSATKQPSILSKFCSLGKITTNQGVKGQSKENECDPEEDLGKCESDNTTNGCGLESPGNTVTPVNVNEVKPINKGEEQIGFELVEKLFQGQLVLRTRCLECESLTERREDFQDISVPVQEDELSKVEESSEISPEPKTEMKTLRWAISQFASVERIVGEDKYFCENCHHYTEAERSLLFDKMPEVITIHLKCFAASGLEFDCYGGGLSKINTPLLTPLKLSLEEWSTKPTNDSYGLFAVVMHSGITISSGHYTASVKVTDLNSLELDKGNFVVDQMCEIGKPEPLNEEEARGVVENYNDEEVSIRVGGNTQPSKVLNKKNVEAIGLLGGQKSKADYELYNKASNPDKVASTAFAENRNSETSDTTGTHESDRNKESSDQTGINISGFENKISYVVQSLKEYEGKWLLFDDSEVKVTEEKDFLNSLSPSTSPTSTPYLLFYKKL
Method in brief: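 USP1/UAF1 complex (1nM) preincubated with compound 15 min at room temperature, then Ub-Rho substrate (150nM final) added. Fluorescence read kinetically at 480/540 nm, 6 reads every 60 seconds. Buffer: 50mM HEPES pH 7.8, 0.5mM EDTA, 0.1 mg/ml BSA, 1mM TCEP, 0.01% Tween-20.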

[6] = molecular target: DNA dC->dU-editing enzyme APOBEC-3G (Homo sapiens) (UniProt Q9HC16); assay: qHTS for inhibitors of Vif-A3G interactions: Validation (AID 588379)
Chain of DNA dC->dU-editing enzyme APOBEC-3G (Homo sapiens) (Q9HC16 whole entry, looked up): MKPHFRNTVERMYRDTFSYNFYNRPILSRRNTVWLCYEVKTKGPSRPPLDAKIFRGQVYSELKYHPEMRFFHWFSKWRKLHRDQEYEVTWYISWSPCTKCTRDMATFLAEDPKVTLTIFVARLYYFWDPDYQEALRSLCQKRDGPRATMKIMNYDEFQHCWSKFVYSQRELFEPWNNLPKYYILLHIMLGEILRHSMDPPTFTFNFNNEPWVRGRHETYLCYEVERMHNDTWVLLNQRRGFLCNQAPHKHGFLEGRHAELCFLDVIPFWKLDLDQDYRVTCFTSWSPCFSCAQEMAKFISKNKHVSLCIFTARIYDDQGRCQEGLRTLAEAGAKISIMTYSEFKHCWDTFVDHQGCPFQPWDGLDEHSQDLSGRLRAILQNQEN
Method in brief: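 Yellow fluorescence (Ex 488, Em 500-530) of Vif-coexpressing HeLa A3G-eYFP cells, scanned by Acumen cytometer, reports blocked A3G degradation. Cells plated at 700/well overnight at 37 deg C before compound addition, then a further overnight compound incubation at 37 deg C.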

[7] = molecular target: Cytochrome P450 3A4 (Homo sapiens) (UniProt P08684); assay: qHTS Assay for Activators of Cytochrome P450 3A4 (AID 885); also: nearly all actives have a fitted effect of over 65% in size
Method in brief: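 Using 20nM recombinant human CYP3A4 in potassium phosphate (200mM), substrate Luciferin-PPXE at 25uM, luminescent luciferin detection followed a 60-min RT NADPH reaction; data scaled to 57 uM ketoconazole.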

[8] = molecular target: Luciferin 4-monooxygenase (Photinus pyralis) (UniProt P08659); assay: Biochemical firefly luciferase enzyme assay for NPC (AID 624030);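 also: purified P. pyralis luciferase at 10 nM with luciferin and ATP substrate; nearly all actives have a fitted effect of over 70% in size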
Chain of Luciferin 4-monooxygenase (Photinus pyralis) (P08659 whole entry, looked up): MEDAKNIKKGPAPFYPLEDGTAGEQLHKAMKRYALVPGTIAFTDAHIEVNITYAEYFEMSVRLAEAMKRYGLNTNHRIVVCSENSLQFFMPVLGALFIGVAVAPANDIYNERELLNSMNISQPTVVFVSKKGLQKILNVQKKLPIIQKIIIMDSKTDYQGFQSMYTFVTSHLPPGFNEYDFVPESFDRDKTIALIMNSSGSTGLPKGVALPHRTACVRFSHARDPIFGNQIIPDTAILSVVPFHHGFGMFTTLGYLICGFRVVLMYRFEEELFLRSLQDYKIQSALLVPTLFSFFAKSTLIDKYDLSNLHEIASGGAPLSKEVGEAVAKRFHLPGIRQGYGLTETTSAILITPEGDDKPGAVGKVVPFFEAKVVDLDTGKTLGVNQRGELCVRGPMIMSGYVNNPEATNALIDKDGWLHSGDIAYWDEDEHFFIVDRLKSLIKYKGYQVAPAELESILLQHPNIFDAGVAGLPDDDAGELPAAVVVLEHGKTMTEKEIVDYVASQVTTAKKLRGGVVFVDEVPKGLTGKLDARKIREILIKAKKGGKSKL
Method in brief: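 Counter-screen for direct inhibition of the luciferase enzyme by approved-drug library compounds, run at 10 nM enzyme in 50 mM Tris acetate (final). Luminescence was read within 5 min of enzyme-buffer addition and normalized to PTC124 versus DMSO (0%).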

[9] = measured here: cell count channel max response
[10] = measured here: lipid channel max response

SMILES	Potency [1]	Potency [2]	Potency [3]	activity change, negative = inhibition [4]	max response [4, 9]	max response [4, 10]	Potency [5]	outcome [6]	Potency [7]	Potency [8]
Nc1ncnc2c1ncn2C1CC(O)C(CO)O1 (stereo not drawn)	inactive	inactive	inactive	-2.62% (inactive)	-5.57%	-5.3%	inactive	inactive		
O=c1cc(-c2cccc(O)c2)oc2ccc(O)cc12	3.98 µM (active)	inactive		13.1% (inactive)	3.49%	17.7%	inactive		inactive	
O=c1cc(-c2ccc(O)c(O)c2)oc2ccccc12	15.8 µM (active)	inactive	inactive	2.38% (inactive)	-4.12%	2.75%	inactive		inactive	
CC1=CC(=O)[C@@H]2C[C@H]1C2(C)C	inactive			4.82% (inactive)	-1.97%	-0.655%	inactive	inactive		
CC1(C)SC2C(NC(=O)C(N)c3ccccc3)C(=O)N2C1C(=O)O (stereo not drawn)		inactive	inactive	7.23% (inactive)	15.7%	29.5%	inactive			inactive
CC1(C)CC2/C(CO)=C/C=C/[C@](C)(O)CC[C@]21O (stereo partly drawn)	15.8 µM (active)	inactive	inactive	4.24% (inactive)	22.8%	29.9%	inactive		inactive	
O=c1cc(-c2ccccc2)oc2cccc(O)c12		inactive	inactive	19.1% (inactive)	2.34%	21.9%	inactive	inactive	inactive	
C[C@@H]1O[C@@H](O[C@H]2[C@H](Oc3cc(O)c4c(c3)O[C@H](c3ccc(O)cc3)CC4=O)O[C@H](CO)[C@@H](O)[C@@H]2O)[C@H](O)[C@H](O)[C@H]1O	inactive			-1.6% (inactive)	-6.96%	-9.22%	inactive	inactive		
CC(=O)OCC(=O)[C@@]1(O)CCC2C3CCC4=CC(=O)CC[C@@]4(C)[C@]3(F)C(O)C[C@]21C (stereo partly drawn)	inactive	inactive	inactive	4.35% (inactive)	21.1%	29.1%	inactive			
OCC(O)C(O)[C@H](O[C@H]1OC(CO)C(O)C(O)C1O)[C@H](O)CO (stereo partly drawn)	inactive	inactive	inactive	3.91% (inactive)	11.8%	16%	inactive			
COC(=O)C1=CO[C@@H](O[C@H]2OC(CO)C(O)C(O)C2O)C2C1CC(O)C2C (stereo partly drawn)	inactive	inactive	inactive	6.73% (inactive)	11.3%	19.4%	inactive			
CC(=O)OCC(=O)[C@@]1(O)CCC2C3CCC4=CC(=O)CC[C@]4(C)C3C(O)C[C@]21C (stereo partly drawn)	inactive	inactive	inactive	7.11% (inactive)	10.3%	18.3%	inactive			
COC1C(O)C(CO)OC1n1cnc2c(=O)[nH]c(N)nc21 (stereo not drawn)	inactive	inactive	inactive	5.46% (inactive)	13.5%	20.7%	inactive			
COc1cccc(/C=C/C(=O)O)c1C(C)C	inactive	inactive	inactive	9.75% (inactive)	13%	26.7%	inactive			
CCC(/C=C/C(C)C1CCC2C3CC=C4CC(O)CC[C@@]4(C)C3CC[C@@]12C)C(C)C (stereo partly drawn)	inactive	inactive	inactive	-0.637% (inactive)	13.1%	13.6%	inactive			
CC1(C)C=Cc2cc3ccc(=O)oc3cc2O1	inactive	inactive	inactive	11.6% (inactive)	-4.2%	7.43%	inactive			
COc1ccc(-c2cc(=O)c3c(O)c(OC)c(OC)c(OC)c3o2)cc1	inactive	inactive	inactive	5.49% (inactive)	14.3%	20.3%	inactive			
CCC(CCC(C)C1CCC2C3CCC4CC(O)CC[C@@]4(C)C3CC[C@@]12C)C(C)C (stereo partly drawn)	inactive	inactive	inactive	7.69% (inactive)	1.31%	10.4%	inactive			
O=c1[nH]c(Cl)nc2c1ncn2C1OC(CO)C(O)C1O (stereo not drawn)	inactive	inactive	inactive	5.69% (inactive)	2.53%	10.3%	inactive			
CCOC(=O)C(CCc1ccccc1)NC(C)C(=O)N1CCCC1C(=O)O (stereo not drawn)	inactive	inactive	inactive	10.8% (inactive)	9.89%	24.1%	inactive			
CC(C)(O)CCC(O)[C@@](C)(O)C1CC[C@]2(O)C3=CC(=O)C4CC(O)C(O)C[C@]4(C)C3CC[C@]12C (stereo partly drawn)	inactive	inactive	inactive	2.72% (inactive)	-2.83%	0.37%	inactive			
CCCCCCCCCCCCCc1ccco1	inactive	inactive	inactive	1.58% (inactive)	-6.07%	3.51%	inactive			
COC1C(O)C(O)C(O)C(O)C1O (stereo not drawn)	inactive	inactive	inactive	5.15% (inactive)	13.2%	22.7%	inactive			
CC(=O)NC(CC(=O)O)C(=O)NC(CCC(=O)O)C(=O)O (stereo not drawn) (Ac-Asp-Glu-OH; configuration not given here)	inactive	inactive	inactive	4.52% (inactive)	12.9%	18.5%	inactive			

SMILES	Potency [1]	Potency [2]	Potency [3]	activity change, negative = inhibition [4]	max response [4, 9]	max response [4, 10]	Potency [5]	outcome [6]	Potency [7]	Potency [8]
CC(=O)N[C@H](Cc1c[nH]c2ccccc12)C(N)=O	inactive	inactive	inactive	4.6% (inactive)	3.77%	4.03%	inactive			
CC1(C)SC2C(NC(=O)C(NC(=O)N3CCNC3=O)c3ccccc3)C(=O)N2C1C(=O)O (stereo not drawn)	inactive	inactive	inactive	8.06% (inactive)	17.4%	28.9%	inactive			
CC(=O)Oc1c(C)cccc1C(=O)O	inactive	inactive	inactive	5.46% (inactive)	15.6%	23.9%	inactive			
CC(=O)OC1CCC2(C)C3CC(=O)C4(C)C(CC5OC6(CCC(C)CO6)C(C)C54)C3CC[C@H]2C1 (stereo partly drawn)	inactive	inactive	inactive	5.04% (inactive)	11.2%	17.7%	inactive			
CC(=O)OC1CC[C@@]2(C)C(CC[C@@]3(C)C2CC=C2C4CC(C)(C)CC[C@]4(C)CC[C@@]23C)C1(C)C (stereo partly drawn)	inactive	inactive	inactive	4.64% (inactive)	6.83%	14%	inactive			
CC(C)C(N)C(=O)NC(Cc1c[nH]c2ccccc12)C(=O)O (stereo not drawn)	inactive	inactive	inactive	7.82% (inactive)	15.4%	28.4%	inactive			
CC1CCC2(OC1)OC1CC3C4CCC5CC(O)CCC5(C)C4=CCC3(C)C1C2C (stereo not drawn)	inactive	inactive	inactive	-0.725% (inactive)	2.89%	3.25%	inactive			
CC1C(O)CC2C(C(=O)O)=CO[C@@H](O[C@H]3OC(CO)C(O)C(O)C3O)C21 (stereo partly drawn)	inactive	inactive	inactive	4.54% (inactive)	10.9%	15.2%	inactive			
CC(=O)OCC1OC(n2cnc3c(=O)[nH]cnc32)C(OC(C)=O)C1OC(C)=O (stereo not drawn)	inactive	inactive	inactive	3.9% (inactive)	9.07%	13.2%	inactive			
CCCCCC(CC(=O)O)C(=O)O (stereo not drawn)	inactive	inactive	inactive	12.5% (inactive)	21.4%	35.2%	inactive			
CC(C)CCCC(C)C1CCC2C3CC(=O)[C@H]4CC(O)CC[C@]4(C)C3CC[C@@]12C (stereo partly drawn)	inactive	inactive	inactive	-8.35% (inactive)	-5.43%	-14%	inactive			
COC1C(O)C(CO)OC1n1c(Br)nc2c(=O)[nH]c(N)nc21 (stereo not drawn)	inactive	inactive	inactive	1.73% (inactive)	0.309%	3.63%	inactive			
CS(=O)(=O)CCCCN=C=S	inactive	inactive	inactive	-15.3% (inactive)	-1.15%	-18%	inactive			
NC(CCC(=O)NC(CCSC(CC(=O)O)C(=O)O)C(=O)NCC(=O)O)C(=O)O (stereo not drawn)	inactive	inactive	inactive	6.92% (inactive)	13.3%	21.2%	inactive			
CC1C(=O)CCC2[C@]1(C)CCC1[C@]2(C)CC[C@@]2(C)C3CC(C)(C)CC[C@]3(C)CC[C@@]12C (stereo partly drawn)	inactive	inactive	inactive	2.51% (inactive)	9.14%	14.3%	inactive			
CC1O[C@@H](Oc2c(-c3ccc(O)c(O)c3)oc3cc(O)cc(O)c3c2=O)C(O)C(O)C1O (stereo partly drawn)	inactive	inactive	inactive	10.2% (inactive)	19.3%	40.6%	inactive			
CC(C)C(NC(=O)C(Cc1ccc(O)cc1)NC(=O)C(NC(=O)C(F)(F)F)C(C)C)C(=O)O (stereo not drawn) (Tfa-Val-Tyr-Val-OH; configuration not given here)	inactive	inactive	inactive	4.31% (inactive)	0.432%	4.35%	inactive			
Nc1nc2nc(Cl)[nH]c2c(=O)[nH]1	inactive	inactive	inactive	6.34% (inactive)	6.47%	14.5%	inactive			
CC(=O)OCC(=O)[C@]1(O)C(OC(C)=O)CC2C3CCC4=CC(=O)C=C[C@@]4(C)[C@]3(F)C(O)C[C@]21C (stereo partly drawn)	inactive	inactive	inactive	2.18% (inactive)	7.55%	12.5%	inactive			
Cc1onc(-c2ccccc2)c1C(=O)NC1C(=O)N2C(C(=O)O)C(C)(C)S[C@@H]12 (stereo partly drawn)	inactive	inactive	inactive	9.92% (inactive)	9.88%	24.8%	inactive			
CC(C)CCCC(C)C1CCC2C3CC[C@H]4CC(=O)CC[C@@]4(C)C3CC[C@@]12C (stereo partly drawn)	inactive	inactive	inactive	1.96% (inactive)	8.57%	10.7%	inactive			
COc1cc(/C=C/C(=O)O)cc(OC)c1OC	inactive	inactive	inactive	3.87% (inactive)	9.64%	14.9%	inactive			
Nc1ncnc2c1nc(Cl)n2C1OC(CO)C(O)C1O (stereo not drawn)	inactive	inactive	inactive	3.24% (inactive)	5.55%	12.1%	inactive			
CCOC(=O)C(=O)C1(C(=O)OCC)Oc2cc(OC)cc(OC)c2C(=O)C1c1ccccc1 (stereo not drawn)	inactive	inactive	inactive	5.57% (inactive)	9.96%	15%	inactive			
